# Experimental data published in the supplement of paper PMC9877034.
# Structures can show the parent of a compound that is named as a salt. In all, about 1,000 compounds were measured (“cFRET/donor change relative to DMSO, normalised to beta-lapachone positive control (supercomplex I-IV assembly)”: median about 0.18, lowest 2% from about -1 on). For the sample, the lowest values were picked, then their nearest neighbours and some compounds at random.
# System: C2C12 (NDUFB8-AcGFP / COX8A-DsRed-Monomer FRET reporter)
# Test: cFRET/donor change relative to DMSO, normalised to beta-lapachone positive control (supercomplex I-IV assembly) (fraction of beta-lapachone effect); higher = more respiratory supercomplex assembly
# Settings: 40 µM; 24 h
# Procedure: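 Cells were treated with 40 uM compound for 24 h and imaged on an IN Cell Analyzer 6000. Corrected FRET was divided by donor signal (cFRET/donor) and measured in two replicate experiments. The score is (mean cFRET/donor of compound - mean DMSO) / (mean beta-lapachone 40 uM - mean DMSO). Compounds flagged for prominent cell death, abnormal morphology or decreased cell number were excluded.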
row,Structure (SMILES),cFRET/donor change
1,COc1ccc(Br)cc1S(=O)(=O)NC(=O)/C=C/c1ccccc1Cc1ccc2ccccc2c1,0.583
2,CCOC(=O)c1ccc(C#Cc2ccc3c(c2)C(C)(C)CCS3)nc1 [Tazarotene],0.454
3,CC1(C2CCCC2)Cc2cc(OCC(=O)O)c(Cl)c(Cl)c2C1=O (stereo not given),0.0296
4,NCC(O)c1ccc(O)c(O)c1 (racemic) [(±)-Norepinephrine (+)bitartrate],-0.03
5,CCCCCc1ccc(/C=C/C(=O)Nc2cc(Cl)ccc2C(=O)O)cc1,0.0865
6,Cc1cc(Cl)ccc1OCCCC(=O)NO [Droxinostat],0.131
7,"CN(C)c1nc(N)c(C(=O)NC(=N)N)nc1Cl [5-(N,N-Dimethyl)amiloride hydrochloride]",0.174
8,Clc1ccc2c(c1)N=C(N1CCNCC1)c1ccccc1N2 [N-Desmethylclozapine],0.316
9,"Clc1ccc(C(c2ccccc2Cl)C(Cl)Cl)cc1 (stereo not given) [1-(2-Chlorophenyl)-1-(4-chlorophenyl)-2,2-dichloroethane]",0.237
10,O=C(Nc1cccnc1)N1CCC(Cc2cccc(Oc3ccc(C(F)(F)F)cn3)c2)CC1 [PF 3845 hydrate],0.494
11,N#CC(C#N)=C(N)/C(C#N)=C/c1ccc(O)cc1 [Tyrphostin AG 112],0.38
12,COc1ccccc1CNC1CCCNC1c1ccccc1 (stereo not given),0.266
13,Oc1cc2c(c(Cl)c1O)CCNCC2c1ccccc1 (racemic) [(±)-6-Chloro-PB hydrobromide],2.85
14,CCCCc1ncc(/C=C(\Cc2cccs2)C(=O)O)n1Cc1ccc(C(=O)O)cc1 [Eprosartan mesylate],-0.151
15,CCc1ccc(/C=C2/SC(=S)NC2=O)cc1,-1.41
16,CCOc1nc2cccc(C(=O)OC(C)OC(=O)OC3CCCCC3)c2n1Cc1ccc(-c2ccccc2-c2nn[nH]n2)cc1 (stereo not given) [Candesartan cilexetil],0.942
17,CCCCC#Cc1nc(NC)c2ncn([C@@H]3O[C@H](CO)[C@@H](O)[C@H]3O)c2n1,0.242
18,Fc1ccc2[nH]c(CN3CCN(c4ccccn4)CC3)cc2c1,0.168
19,CCNC(=O)[C@H]1O[C@@H](n2cnc3c(N)nc(NCCc4ccc(CCC(=O)O)cc4)nc32)[C@H](O)[C@@H]1O,-0.069
20,Nc1nc2ccc(Cl)cc2c2nc(-c3ccco3)nn12,0.163
21,"CN(C)CCC(c1ccc(Br)cc1)c1ccccn1 (single isomer, unassigned; (+)) [(+)-Brompheniramine maleate]",0.114
22,NS(=O)(=O)c1ccc(-n2nc(C(F)(F)F)cc2-c2ccc(Cl)cc2)cc1,0.219
23,Nc1ccc(-c2nc3ccc(-c4nc5ccc(N)cc5[nH]4)cc3[nH]2)cc1,-0.494
24,Nc1nc2ccc(Cl)cc2n2c(-c3ccccc3)nnc12,-1.23
25,"c1ccc(C2CN3CCSC3=N2)cc1 (single isomer, unassigned; (-)) [(-)-Tetramisole hydrochloride]",0.472

row,Structure (SMILES),cFRET/donor change
1,O=c1ccc2ccc(O)c(O)c2o1 [Daphnetin],0.438
2,CCN(c1nc(N)c(C(=O)NC(=N)N)nc1Cl)C(C)C [5-(N-Ethyl-N-isopropyl)amiloride],-1.88
3,Nc1nc2c(c(=O)[nH]1)C[C@@H](CCc1ccc(C(=O)N[C@@H](CCC(=O)O)C(=O)O)cc1)CN2 [Lometrexol hydrate],-0.284
4,CC(C(O)c1ccc(O)cc1)N1CCC(Cc2ccccc2)CC1 (stereo not given) [Ifenprodil tartrate],0.529
5,C[C@H](CCC(=O)NCCS(=O)(=O)O)[C@H]1CC[C@H]2[C@@H]3[C@H](O)C[C@@H]4C[C@H](O)CC[C@]4(C)[C@H]3C[C@H](O)[C@]12C [Sodium Taurocholate hydrate],0.0638
6,c1ccc(C(NCCNC(c2ccccc2)c2ccccc2)c2ccccc2)cc1,0.0957
7,c1ccc2c(c1)CC(N1CCN(c3cccc4c3OCCO4)CC1)C2,0.201
8,O=C1c2c(O)ccc(O)c2C(=O)c2c(NCCNCCO)ccc(NCCNCCO)c21 [Mitoxantrone],0.111
9,COC(=O)C1=C(C)NC(C)=C(C(=O)OC2CCCN(Cc3ccccc3)C2)C1c1cccc([N+](=O)[O-])c1 (stereo not drawn) [Benidipine hydrochloride],0.367
10,Cc1cccc(-c2[nH]ncc2-c2ccc3ncccc3n2)n1,0.0385
11,Clc1ccc(N2CCN(Cc3cc4ccccn4n3)CC2)cc1,0.359
12,"Nc1ncnc2c1ncn2[C@@H]1O[C@H](COP(=O)(O)OP(=O)(O)OP(=O)(O)OP(=O)(O)OC[C@@H]2O[C@H](n3cnc4c(N)ncnc43)C(O)[C@@H]2O)[C@H](O)C1O (stereo not given in full) [P1,P4-Di(adenosine-5')tetraphosphate triammonium]",0.0746
13,"O=Nc1ccc2oc(=O)ccc2c1 [6-Nitroso-1,2-benzopyrone]",-1.07
14,CN(C)CCCc1cc(C(=O)Nc2ccc(-c3ccncc3)cc2)ccc1O,0.377
15,CCN(CC)C(C)CN1c2ccccc2Sc2ccccc21 (stereo not drawn) [Ethopropazine hydrochloride],-0.00468
16,O=c1ccc2c(OCCCCc3ccccc3)c3ccoc3cc2o1 [Psora-4],0.396
17,CN1CCC[C@@H]1Cc1c[nH]c2ccc(CCS(=O)(=O)c3ccccc3)cc12 [Eletriptan hydrobromide],0.314
18,O=C(O[C@@H]1C[C@@H]2C[C@H]3C[C@H](C1)N2CC3=O)c1c[nH]c2ccccc12 [Dolasetron mesylate hydrate],0.115
19,COc1cc2nc(N(C)CCCNC(=O)C3CCCO3)nc(N)c2cc1OC (stereo not given) [Alfuzosin hydrochloride],0.0541
20,COc1ccc2cccc(CCNC(C)=O)c2c1 [Agomelatine],0.0655
21,N[C@@H](CCCC(=O)O)C(=O)O [L-2-aminoadipic acid],-0.139
22,C=C1C(=O)O[C@H]2[C@H]1CC/C(C)=C/CC[C@@]1(C)O[C@@H]21 [Parthenolide],0.366
23,COc1ccc(S(=O)(=O)Nc2nc(-c3cccc([N+](=O)[O-])c3)cs2)cc1OC,0.458
24,Cc1cc2c(cc1Cl)N(C(=O)Nc1ccc(Oc3cccnc3C)nc1)CC2,-1.37
25,OC[C@H]1O[C@@H](n2cnc3c(N[C@H]4CCC[C@@H]4O)ncnc32)[C@H](O)[C@@H]1O,0.476
